KDM5B inh: Primary screen for KDM5B Histone Demethylases FDH-coupled qHTS; KDM5B demethylase, FDH-coupled NADH fluorescence (FDH is formaldehyde dehydrogenase); Potency, µM (doses to about 57.7 µM), actives largely listed as inhibitors; actives 2.6% (n = 220,000); AID 1347165, 2019; active = well fitted inhibition curve with a large enough effect; note: nearly all actives have a fitted effect of over 70% in size
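Here, H3K4me3 peptide (12.5 µM in substrate mix) is demethylated by KDM5BΔAP, 200 nM final, after 10 min compound exposure. Formaldehyde product is coupled through FDH (0.25 U/mL in mix) to NADH fluorescence; 30-min ΔRFU feeds dose-response curves.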
Each line names hits and unclear results; the compound was inactive in the other large screens. This excerpt belongs to a sample that is enriched for hits.

COCCN(C)C(=O)c1ccc2c(c1)NC(C)(CCCCc1ccccc1)CO2 (centres undefined)	none
COc1ccc(C(=O)N2CCC3(CC2)C(OC)C(=O)N3CC2CC2)cc1F (centres undefined)	none
CCn1ccnc1CN(C)C(=O)c1cc(-c2cnc(C)nc2)nc2cc(F)ccc12	none
COc1ccc(-c2ccnc(N[C@H]3CO[C@H]4[C@@H]3OC[C@H]4OC(=O)Nc3ccc(C(C)=O)cc3)n2)cc1	none
C=CCNC(=O)c1cccn2nccc12	KDM5B inh 31.6µM
CN(C)c1ccc(-c2noc([C@@H]3CCCN3Cc3cnc4ccccc4c3)n2)cn1	KDM5B inh 28µM
CN1CCCC2(CCN(c3ccc(C#N)cn3)C2)C1=O (centres undefined)	none
O=C(Cc1ccc(F)cc1)NCc1nnc2c(-c3nc(C4CC4)no3)cccn12	KDM5B inh 31.6µM
COc1ccccc1NC(=O)N1CC[C@H]2CC(=O)N(CCc3cnc[nH]3)CC[C@H]2C1	none
Cc1ccc(NC(=O)N2CCc3c(c4ccccc4n3CC3CC3)C2)cc1	KDM5B inh 22µM
CSc1cccc(NC(=O)N2CCC3(CC2)N=C(c2cccc(Cl)c2)C(=O)N3)c1	none
CN1CCC(N(C)CC(NC(=O)c2cccc(C(F)(F)F)c2)c2ccccc2)CC1 (centres undefined)	none
Cc1noc([C@@H]2CN(C(=O)c3nccc4ccccc34)C[C@H]2CO)n1	none
C=CCn1c(SCCO)nc2c1c(=O)n(C)c(=O)n2C	none
CC(C)(C)c1ccc(-c2cc(C[C@H]3CNCC[C@H]3CC(=O)N3CCN(c4ccccn4)CC3)no2)cc1	none
Cc1cn2nc(C(=O)NC(C)c3ccc(F)cc3)cc2c(N2CCCC2)n1 (centres undefined)	none
c1ccc2cc(-c3ccn[nH]3)ccc2c1	none
Cc1noc([C@@H](C)NC(=O)c2cccs2)c1C(=O)O	none
O=C(O)CCC(=O)N[C@H]1CO[C@H]2[C@@H]1OC[C@@H]2Nc1nccc(-c2ccco2)n1	KDM5B inh 32µM
Cc1ccc(Cl)cc1-n1nc(-c2c(C)nc3scc(CC(=O)NCCC(C)C)n3c2=O)cc1C	KDM5B inh 22µM
Cc1csc(NC(=O)CNC(=O)c2ccoc2)n1	none
O=C(O)/C=C/c1ccc(F)cc1	none
COc1ccc(-c2noc(-c3nnn4c3COC(c3ccc(Cl)cc3)C4)n2)cc1F (centres undefined)	none
O=C(Cc1ccsc1)Nc1ccc(Br)cc1F	none
N#Cc1nc(COc2ccc3c(c2)OCO3)oc1N1CCCCCC1	none
CCOC(=O)Cn1c(=O)c2c3c(sc2n(CCN(C)C)c1=O)CC(C)CC3 (centres undefined)	none
COc1ccc(NC(=O)Cn2c(C(=O)c3ccc(Cl)cc3)nc3ccccc32)cc1OC	none
CCCN1C=NS(=O)(=O)c2cc(C(=O)NC3CCCCC3)ccc21	none
NC(=O)C(OC(=O)c1ccccc1)C(OC(=O)c1ccccc1)C(=O)O (centres undefined)	none
N#Cc1ccc2nc([C@H]3CCN(Cc4ccccn4)C3)[nH]c2c1	KDM5B inh 35µM
O=S(=O)(N[C@H]1CO[C@H]2[C@@H]1OC[C@@H]2Nc1nccc(C2CCCC2)n1)c1cccc2cccnc12	none
Cc1noc(-c2cccs2)c1C(=O)NC1CCc2ccccc21 (centres undefined)	KDM5B inh 28µM
O=C(COc1cccc(F)c1)NCCc1nnc2ccccn12	none
CC(C)(C)n1cnc2c(N3CC4CCC(C3)N4CC(F)(F)F)ncnc21	none
Cc1ccc(Cl)cc1NC(=O)CCNS(=O)(=O)/C=C/c1ccccc1	none
CN(C)c1ccc(NC(=O)CC(c2ccccc2)c2ccccc2)cc1	none
COc1ccc(OC2CN(Cc3ccc(NC(C)=O)cc3)C2)cc1	none
CCNC(=O)c1ccc2c(c1)C1(CCN(CC3CC3)C1)CN2Cc1ccccc1 (centres undefined)	KDM5B inh 35.5µM
COc1cc(C(C)=O)ccc1OCc1ccc(C#N)cc1	none
CC(C)Cc1nc(OCC(N)=O)c(C#N)c2c1CCCC2	none
CCc1c(C)sc2nc(NCc3ccco3)n3nc(-c4ccco4)nc3c12	none
N#Cc1ccc(N2CCC(C(=O)NC(c3ccc(F)cc3)C3CCCC3)CC2)nc1 (centres undefined)	none
CCNC(=S)NCc1ccccc1	none
Cc1ccc(COC(=O)c2ccccc2C(=O)c2ccc(Cl)cc2)cc1	none
CCOc1ccc(NC(=O)Cn2ccn3nc4c(c3c2=O)CCCC4)cc1	none
CS(=O)(=O)N[C@H]1C[C@H]2C(=O)Nc3ccc(-c4cccc(C(F)(F)F)c4)cc3C(=O)N2C1	none
Cn1cnc2c1c(=O)n(CC(=O)NC13CC4CC(CC(C4)C1)C3)c(=O)n2C	none
Cc1ccc(C(O)CNC(=O)C2CC=CCC2)cc1 (centres undefined)	none
O=C(NCc1ccc(F)cc1)c1ccc(N2CCOCC2)c([N+](=O)[O-])c1	none
CC1CCc2sc(C(=O)OCC(=O)NCCC3=CCCCC3)cc2C1 (centres undefined)	none
